Most compounds without a hit are left out; they make up all but 0.5% or so of the library.
Tat export inh: blocks Tat-dependent protein export in E. coli; E. coli MC4100 TorA-mCherry Tat export, fluorescence; inhibition, % at 10 µM; 340,000 tested, 0.036% active; AID 488895;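 active = mean replicate inhibition at least 50% and at least half of replicates individually reaching 50%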;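 also: exported cargo escapes ClpAP degradation while cytoplasmic cargo is degraded and loses fluorescence; 0% = median of neutral control wells and 100% = median of NaSCN control wells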
AddAB inh: less growth of phage-infected E. coli with AddAB | E. coli expressing H. pylori AddAB, absorbance growth | 330,000 tested, 0.29% active | inhibition, % at 11.9 µM; in the data active = inhibition above about 12%;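 also: 0% = vehicle wells of infected cells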
E coli growth-1: E. coli growth inhibition; 330,000 tested, 0.21% active; AID 1053175; Escherichia coli growth, OD600, 23 h; hits give low values; OD600 absorbance (no concentration beside the values);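 active = OD600 absorbance below the run mean of sample wells minus 3.6 SD, in any replicate, cut at about 0.56 in these data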
phage Ecoli inh: E. coli growth loss with phage present | AID 651602 | 360,000 tested, 0.26% active | growth absorbance | inhibition, % at 11.9 µM; in the data active = inhibition above about 11%
E coli growth-2: reduces bacterial viability in AddAB counter-screen; E. coli V3065 growth, OD600 absorbance, 18 h; inhibition, % at 11.9 µM; 330,000 tested, 0.27% active;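 active = inhibition above the campaign's mean inhibition across all tested compounds plus 3 SD, cut at about 9.9% in these data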;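 also: uninfected addAB+ strain grown without phage in ampicillin broth; 0% = DMSO wells and 100% = ciprofloxacin 0.95 µg/ml wells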
RecBCD conf: growth loss of phage-infected V66 E. coli, RecBCD confirmation screen. shares compounds with phage Ecoli inh. E. coli V66 + T4 2- phage, growth OD. inhibition, % at 11.9 µM. 890 tested, 45% active;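 active = mean inhibition over triplicates exceeding the hit threshold derived in the original primary screen, cut at about 11% in these data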
Ecoli viability: bacterial viability inhibition counter-screen for RecBCD. E. coli viability, absorbance (OD) growth. inhibition, % at 11.9 µM. AID 651983. 890 tested, 29% active. shares compounds with phage Ecoli inh; in the data active = inhibition above about 20%;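 also: E. coli strain V66 grown with compound alone and no phage infection; 0% = bacteria with DMSO vehicle only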
AddAB phage OD: growth loss of phage-infected AddAB E. coli, RecBCD counter-screen. shares compounds with phage Ecoli inh. E. coli expressing H. pylori AddAB + T4 phage, OD growth; gene 2 mutant T4, recBCD-deleted host. inhibition, % at 11.9 µM. 890 tested, 45% active. AID 651984;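 active = mean inhibition above the solvent-only control wells' mean plus 3 SD, cut at about 22% in these data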;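 also: higher means less bacterial growth from phage killing when AddAB is blocked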
An asterisk follows results filed as active; · = not tested or not shown; ! = not confirmed by another sample.

SMILES | Tat export inh | AddAB inh | E coli growth-1 | phage Ecoli inh | E coli growth-2 | RecBCD conf | Ecoli viability | AddAB phage OD
O=C(Oc1cccc2cccnc12)c1cccc([N+](=O)[O-])c1 | -6 | 1 | 0.62 | 1 | 0 | · | · | ·
CC(=O)N1N=C(c2cccc(O)c2)CC1c1cccs1 (centres undefined) | 2 | · | 0.66 | 11* | · | -6 | -7 | -1
COC(=O)[C@]1(Cc2ccccc2)NC(c2ccc(-c3ccccc3)cc2)C2C(=O)N(C)C(=O)C21 (some centres undefined) | · | · | 0.68 | · | · | · | · | ·
Cc1ccnc2c1ccc1cccnc12 | 2 | · | 0.37* | 14* | · | 13* | 17 | 17
C[n+]1ccc(/C=C/c2ccccc2O)c2ccccc21 | -1 | 1 | 0.66 | 1 | 0 | · | · | ·
Cc1ccc(NC(=O)CSc2ccc(-c3ccccn3)nn2)cc1 | 7 | 9 | 0.66 | 10 | 4 | · | · | ·
CC(C)NC(=O)N(C)CC1Oc2ccc(NS(=O)(=O)c3cn(C)cn3)cc2C(=O)N(C(C)CO)CC1C (centres undefined) | · | · | 0.68 | · | · | · | · | ·
Cc1nnc(NS(=O)(=O)c2ccc(F)cc2)s1 | 2 | · | · | 1 | · | · | · | ·
FC(F)(F)c1ccc(NC(=S)NCc2ccccc2)cc1 | -7 | 10 | 0.53 | 11* | 9 | 6 | 7 | 8
O=C(NNC(=O)c1cc2ccccc2cc1O)Nc1ccccc1F | -5 | 12 | 0.68 | 11* | 9.9* | 6 | 7 | 10
COc1ccc(C=NNC(=O)c2ccccc2O)cc1Cn1cc([N+](=O)[O-])cn1 | · | · | 0.73 | · | · | · | · | ·
CC1(C(=O)N/N=C/c2ccc([N+](=O)[O-])o2)CC1(Br)Br (centres undefined) | -4 | 5 | · | 5 | 5 | · | · | ·
Cc1[nH]nc(-c2cccnc2)c1N=NN(C)C | 142* | · | · | 99* | · | 103* | 104* | 102*
Cc1[nH]nc(C(F)(F)F)c1N=NN1CCOCC1 | 83* | · | · | 100* | · | 99* | 103* | 100*
Cc1ccc(/C=C/C(=O)c2cc(Br)ccc2OC(=O)c2ccco2)cc1 | 21 | 1 | 0.72 | 2 | 2 | · | · | ·
CC(C)NC(=S)Nc1ccc(S(=O)(=O)Nc2ncccn2)cc1 | -3 | 2 | 0.69 | 2 | 1 | · | · | ·
Cc1nnc(NS(=O)(=O)c2ccc(N)cc2)s1 | -2 | 4 | 0.63 | 12* | 5 | 4 | 3 | 27*
CN1CC2C3C(=O)N(C)C(=O)C3[C@](C)(C1=O)N2C(=O)c1ccc(C(F)(F)F)cc1 (some centres undefined) | · | · | 0.66 | · | · | · | · | ·
NC(=S)Cc1ccc(Cl)cc1Cl | -4 | 1 | 0.65 | 5 | 3 | · | · | ·
Cc1ccc(S(=O)(=O)Nc2cccnc2Oc2ccc(Cl)cc2)cc1 | 2 | 3 | 0.68 | -1 | 2 | · | · | ·
O=C(CSc1nc2ccc(Cl)cc2[nH]1)Nc1ccc2c(c1)CCC2 | 2 | 4 | · | 4 | 0 | · | · | ·
FC(F)(F)c1ccc(NC(=S)NC2CCCCC2)cc1 | 0 | 10 | 0.64 | 15* | 9 | 7 | 8 | 9
CC(C)CC(NC(=O)c1nc[nH]c1C(=O)NC(CCCCNC(=O)OC(C)(C)C)C(=O)OC(C)(C)C)C(=O)OC(C)(C)C (centres undefined) | · | · | 0.67 | · | · | · | · | ·
O=[N+]([O-])c1ccc(-c2nc(Cl)c3c(n2)CCCC3)o1 | · | · | · | 97* | · | 76* | 97* | 100*
Cc1ccc(/C=N/NC(=O)C2(C)CC2(Br)Br)cc1 (centres undefined) | 3 | 0 | · | 2 | 3 | · | · | ·
SMILES | Tat export inh | AddAB inh | E coli growth-1 | phage Ecoli inh | E coli growth-2 | RecBCD conf | Ecoli viability | AddAB phage OD
O=C(O)c1ccc(S(=O)(=O)/N=C2\C=C(Nc3ccccc3F)C(=O)c3ccccc32)cc1 | -13 | 9 | 0.62 | 13* | 2 | 5 | 6 | 12
OC(CNCC1CCCO1)Cn1c2ccccc2c2ccccc21 (centres undefined) | -5 | 3 | 0.73 | 2 | -1 | · | · | ·
O=C(c1cccc(C(F)(F)F)c1)N1CCc2c([nH]c3ccccc23)C1C(F)(F)F (centres undefined) | 15 | 3 | 0.69 | 75* | 0 | 0 | -1 | 2
Cc1ccnc(NC(=O)c2ccccc2[N+](=O)[O-])c1 | 2 | 2 | 0.7 | 3 | 1 | · | · | ·
CC(C)N1CCc2c(sc(NC(=O)c3nc4ccccc4s3)c2C(N)=O)C1 | -5 | -2 | 0.69 | 0 | -2 | · | · | ·
CCOC(=O)c1ccc(NC(=O)c2nc[nH]c2C(=O)NC(C)C(=O)OC(C)(C)C)cc1 (centres undefined) | · | · | 0.69 | · | · | · | · | ·
Cc1nnc(NC(=O)CSc2ccc(-c3cccnc3)nn2)s1 | -4 | 1 | 0.66 | 4 | 1 | · | · | ·
C=C(C)C(=O)N1CC2(CC(c3cccc(NC(=O)C=CC)c3)=NO2)CC1C(N)=O (centres undefined) | · | · | 0.7 | · | · | · | · | ·
On1c(-c2ccccc2)nc2ccccc21 | 0 | 6 | 0.63 | 3 | 6 | · | · | ·
CCC(=O)Nc1ccc(CCC(=O)N2CCCC2)cc1 | 3 | 2 | 0.66 | 24* | 0 | -2 | -3 | 0
CC(=O)Nc1ccc(Sc2ccc([N+](=O)[O-])o2)cc1 | -22 | · | 0.55 | 21* | · | 15* | 17 | 72*
Oc1c(Cl)cc(Cl)c2cccnc12 | 5 | · | 0.071* | 43* | · | 55* | 62* | 51*
Cn1cc(S(=O)(=O)N2CCc3ccccc32)cc1C(=O)NC1CCCCC1 | 1 | 1 | 0.67 | 98* | -1 | -4 | -3 | -4
CC(=O)c1cn(CC(=O)Nc2ccccc2)c2ccccc12 | -2 | 14* | 0.69 | 12* | 11* | 5 | 9 | 2
CCOC1OC(C(=O)N2CCN(Cc3ccccc3)CC2)=CC(c2coc3ccccc3c2=O)C1CCCO (centres undefined) | · | · | 0.7 | · | · | · | · | ·
NC(=S)NN=Cc1nccc2c(C(F)(F)F)cccc12 | · | · | · | 16* | · | 18* | 21* | 22*
c1ccc(CSc2ccc(-c3ccccn3)nn2)cc1 | -5 | 6 | 0.68 | 11* | 8 | 5 | 7 | 12
Cn1ccc(=O)c2cc([N+](=O)[O-])ccc21 | · | · | · | 15* | · | 9 | 11 | 99*
O=c1ccc2cc3c([nH]c4ccc(Br)cc43)oc-2c1O | 4 | 8 | 0.7 | 14* | 9 | 6 | 8 | 17
O=C(NN=Cc1ccco1)c1cc(-c2ccc(Cl)cc2)n[nH]1 | · | · | 0.6 | · | · | · | · | ·
CC(C)(C)C(=O)Nc1ccc(Sc2ccc([N+](=O)[O-])cc2)cc1 | 10 | 2 | 0.72 | 2 | -1 | · | · | ·
O=c1c(O)cccc2cc(O)c(O)c(O)c12 | 53* | 11 | 0.63 | 14* | 11* | 8 | 9 | 10
O=C(CCCc1ccccc1)NCc1cn2ccsc2n1 | 6 | -4 | 0.73 | 96* | 1 | -2 | -1 | 4
Cc1cccc(NC(=O)COC(=O)CN2CCCCCC2=O)c1C | -12 | 0 | 0.67 | 11* | 0 | 1 | 1 | -1

High-throughput results as filed in PubChem BioAssay.
